Test results: PubChem BioAssay (Tox21)
Records with an inconclusive call do not appear. Where a call stands in place of a potency, no number is given. Calls of active or inactive are those of the source. Unless noted, the call rests on the fitted dose curve; in most records, active means well fitted curve in the direction sought with a large enough effect in the repeat runs; inconclusive means weak or mixed curves; inactive means no such curve, though single readings can be large; an effect the other way counts as inactive or inconclusive.

Experiments:
[1] = qHTS assay to identify aromatase inhibitors - cell viability counter screen (AID 743084);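 further: cells stimulated with testosterone during compound exposure; nearly all actives have a fitted effect of over 55% in size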; further: potency means the concentration at half of the fitted maximal effect
[2] = biological target: Aryl hydrocarbon receptor (Homo sapiens) (UniProt P35869); assay: qHTS assay to identify small molecule that activate the aryl hydrocarbon receptor (AhR) signaling pathway (AID 743085); further: nearly all actives have a fitted effect of over 15% in size; further: potency means the concentration at half of the fitted maximal effect;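 on activation: HG2L7.5c1 human HepG2 liver cells with stably integrated DRE-driven firefly reporter; series mostly up to about 70 µM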
In short: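 HepG2 cells stably carrying a 20-DRE firefly luciferase reporter (HG2L7.5c1) treated with compound for 24 hr at 37C. Luciferase read by ONE-Glo luminescence, with CellTiter-Fluor viability read first.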

[3] = qHTS assay to identify small molecule that activate the aryl hydrocarbon receptor (AhR) signaling pathway - cell viability counter screen (AID 743086);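 further: HepG2 liver cells carrying the AhR DRE luciferase reporter; series mostly up to about 70 µM; nearly all actives have a fitted effect of over 45% in size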
In short: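 HepG2-AhR-luc (HG2L7.5c1) cells, 4000/well, treated 24 h at 37 C with compound; viability measured as CellTiter-Fluor fluorescence after 30 min in the same wells as the luciferase read.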

[4] = biological target: Peroxisome proliferator-activated receptor gamma (Homo sapiens) (UniProt P37231); assay: qHTS assay to identify small molecule agonists of the peroxisome proliferator-activated receptor gamma (PPARg) signaling pathway (AID 743094; active means well fitted activation curve with a large enough effect in the signal ratio in the repeat runs, not every such curve was filed as active; the % refers to the signal ratio; further: potency means the concentration at half of the fitted maximal effect)
In short: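 HEK293H PPARg-bla cells, 5 h settle at 37C/5% CO2; compound (DMSO) 17 h, 37C; B/G FRET substrate 1 h RT; fluorescence intensity read-out. qHTS format.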

[5] = qHTS assay to identify small molecule antagonists of the peroxisome proliferator-activated receptor gamma (PPARg) signaling pathway - cell viability counter screen (AID 743194); further: nearly all actives have a fitted effect of over 55% in size
In short: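 Cytotoxicity counter screen in PPARg-bla HEK293H cells, same wells as reporter assay. Compounds plus 50 nM rosiglitazone (final) for 17 h at 37 C, then viability read by CellTiter-Glo luminescence.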

[6] = qHTS assay for small molecule activators of the heat shock response signaling pathway - cell viability counter screen (AID 743209); further: nearly all actives have a fitted effect of over 50% in size
In short: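 HSE-bla HeLa; 1500 cells/well; overnight 37 C, 5% CO2; compound 5 h 37 C; LiveBLAzer B/G substrate 2.5 h RT; CellTiter-Glo 30 min RT; luminescence.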

[7] = qHTS assay for small molecule activators of the heat shock response signaling pathway (AID 743210; active means well fitted activation curve with a large enough effect in the signal ratio in the repeat runs, with a control signal flat, not every such curve was filed as active; the % refers to the signal ratio;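 further: HeLa cells with beta-lactamase reporter driven by heat shock elements; series mostly up to about 63 µM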)
In short: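 Beta-lactamase reporter read-out: FRET substrate fluorescence after 2.5 h at RT, following 5 h compound treatment at 37 C of HeLa cells carrying HSE-driven bla reporter; quantitative HTS format.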

[8] = biological target: Peroxisome proliferator-activated receptor gamma (Homo sapiens) (UniProt P37231); assay: qHTS assay to identify small molecule antagonists of the peroxisome proliferator-activated receptor gamma (PPARg) signaling pathway (AID 743191; calls by dose curve; further: series mostly up to about 63 µM; nearly all actives have a fitted effect of over 30% in size)
In short: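 GeneBLAzer PPARg UAS-bla HEK293H cells, 5 h post-plating, exposed to compounds 17 h at 37C. LiveBLAzer B/G FRET substrate added for 1 h at room temperature; beta-lactamase reporter read by fluorescence intensity.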

[9] = qHTS assay for small molecule agonists of the antioxidant response element (ARE) signaling pathway (AID 743202; active means well fitted activation curve with a large enough effect in the signal ratio in the repeat runs, not every such curve was filed as active; the % refers to the signal ratio; further: potency means the concentration at half of the fitted maximal effect)
In short: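 HepG2 ARE-bla reporter line, 2,000 cells/well; 5 h preincubation 37 C/5% CO2; compound (DMSO) 16 h 37 C; B/G FRET substrate 2 h RT; fluorescence intensity.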

[10] = qHTS assay for small molecule agonists of the antioxidant response element (ARE) signaling pathway - cell viability counter screen (AID 743203; calls by dose curve; further: nearly all actives have a fitted effect of over 55% in size)
In short: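 Luminescence read-out (CellTiter-Glo, 30 min at room temperature) measured cell viability in the same wells as the ARE beta-lactamase reporter. HepG2 ARE-bla cells were treated with compounds for 16 hrs at 37C/5% CO2.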

Aryl hydrocarbon receptor (Homo sapiens), sequence (P35869 whole entry, looked up): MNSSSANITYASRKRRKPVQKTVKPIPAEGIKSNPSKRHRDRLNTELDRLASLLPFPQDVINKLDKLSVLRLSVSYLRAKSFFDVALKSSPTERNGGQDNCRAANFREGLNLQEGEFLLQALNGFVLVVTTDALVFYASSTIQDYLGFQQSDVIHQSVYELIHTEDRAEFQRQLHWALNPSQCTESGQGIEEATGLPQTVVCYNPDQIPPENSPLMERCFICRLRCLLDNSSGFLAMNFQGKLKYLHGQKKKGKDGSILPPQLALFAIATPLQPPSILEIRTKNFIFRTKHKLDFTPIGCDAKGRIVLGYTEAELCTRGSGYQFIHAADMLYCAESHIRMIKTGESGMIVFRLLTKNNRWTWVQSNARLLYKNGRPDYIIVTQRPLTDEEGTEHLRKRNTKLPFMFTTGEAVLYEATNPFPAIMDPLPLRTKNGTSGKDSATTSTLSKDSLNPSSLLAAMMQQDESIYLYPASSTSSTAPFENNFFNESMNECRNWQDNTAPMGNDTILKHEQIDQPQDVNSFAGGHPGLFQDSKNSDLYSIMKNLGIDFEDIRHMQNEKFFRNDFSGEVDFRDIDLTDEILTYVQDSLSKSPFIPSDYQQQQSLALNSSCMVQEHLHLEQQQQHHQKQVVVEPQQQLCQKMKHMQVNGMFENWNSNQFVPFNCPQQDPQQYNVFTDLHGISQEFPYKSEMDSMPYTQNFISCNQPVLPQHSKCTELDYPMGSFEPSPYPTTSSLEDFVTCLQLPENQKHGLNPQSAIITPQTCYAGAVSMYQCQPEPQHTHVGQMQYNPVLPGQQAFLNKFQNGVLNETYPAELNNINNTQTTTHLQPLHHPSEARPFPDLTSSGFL
Peroxisome proliferator-activated receptor gamma (Homo sapiens), sequence (P37231 whole entry, looked up): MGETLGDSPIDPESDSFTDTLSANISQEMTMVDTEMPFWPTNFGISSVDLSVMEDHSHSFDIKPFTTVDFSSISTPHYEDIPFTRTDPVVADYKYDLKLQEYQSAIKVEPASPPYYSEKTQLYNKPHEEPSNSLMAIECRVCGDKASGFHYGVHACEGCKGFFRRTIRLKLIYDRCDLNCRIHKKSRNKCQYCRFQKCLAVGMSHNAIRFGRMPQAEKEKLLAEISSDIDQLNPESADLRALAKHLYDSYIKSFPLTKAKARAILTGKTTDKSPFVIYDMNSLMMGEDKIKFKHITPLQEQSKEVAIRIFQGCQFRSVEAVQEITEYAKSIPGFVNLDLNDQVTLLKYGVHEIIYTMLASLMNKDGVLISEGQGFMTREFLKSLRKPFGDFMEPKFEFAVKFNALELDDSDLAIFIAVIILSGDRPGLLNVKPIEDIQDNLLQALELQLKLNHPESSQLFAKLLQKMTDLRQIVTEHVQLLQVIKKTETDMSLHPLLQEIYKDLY

| SMILES | Potency [1] | Potency [2] | Potency [3] | Potency [4] | Potency [5] | Potency [6] | outcome [7] | Potency [8] | Potency [9] | Potency [10] |
| --- | --- | --- | --- | --- | --- | --- | --- | --- | --- | --- |
| Nc1ccc(C(=O)Nc2ccccc2N)cc1 | inactive | 26.6 µM (active) | inactive | 9.52 µM (active) | inactive | inactive | – | – | – | – |
| CC(C)c1ccc2c(C(C)C)cc(C(C)C)c(S(=O)(=O)O)c2c1 | inactive | inactive | inactive | inactive | inactive | inactive | inactive | – | – | – |
| CCCCCc1ccc(N)cc1 | inactive | inactive | inactive | – | inactive | inactive | inactive | inactive | – | – |
| CC(=O)CC(=O)c1ccccc1 | inactive | inactive | inactive | – | inactive | inactive | inactive | inactive | inactive | inactive |
| C[C@H](CCC(=O)O)[C@H]1CC[C@H]2[C@@H]3[C@H](O)C[C@@H]4C[C@H](O)CC[C@]4(C)[C@H]3CC[C@]12C | inactive | inactive | inactive | inactive | inactive | inactive | inactive | – | – | inactive |
| CC(C)CCCCCCOC(=O)c1ccc(C(=O)OCCCCCCC(C)C)c(C(=O)OCCCCCCC(C)C)c1 | inactive | inactive | inactive | inactive | inactive | inactive | inactive | – | – | inactive |
| CC/C(=C\C(=N/O)C(N)=O)C(C)[N+](=O)[O-] (configuration not stated) | inactive | inactive | inactive | – | inactive | inactive | – | inactive | – | inactive |
| CC(C)(C)C(=O)OCOP(=O)(COCCn1cnc2c(N)ncnc21)OCOC(=O)C(C)(C)C | inactive | inactive | inactive | inactive | – | inactive | – | – | 2.11 µM (active) | inactive |
| C#CCOC(=O)[C@@H](C)Oc1ccc(Oc2ncc(Cl)cc2F)cc1 | inactive | inactive | inactive | inactive | inactive | inactive | – | – | – | inactive |
| C=CC(=O)OCCOC(=O)CCC(=O)O | 61.1 µM (active) | inactive | – | 54.9 µM (active) | inactive | inactive | inactive | inactive | – | – |
| N=C(N=C(N)N)N1CCOCC1 | inactive | inactive | inactive | – | – | inactive | inactive | – | – | inactive |
| CC(C)(C)c1cc(CCC(=O)OCC(COC(=O)CCc2cc(C(C)(C)C)c(O)c(C(C)(C)C)c2)(COC(=O)CCc2cc(C(C)(C)C)c(O)c(C(C)(C)C)c2)COC(=O)CCc2cc(C(C)(C)C)c(O)c(C(C)(C)C)c2)cc(C(C)(C)C)c1O | inactive | inactive | – | inactive | inactive | inactive | inactive | inactive | inactive | – |
